High-throughput results from PubChem.
Nrf2 ARE act: activators of Nrf2 (ARE) signaling | AREc32 ARE-luciferase reporter (MCF7-derived line), luminescence, 24 h | Potency, µM (top dose mostly 46.1 µM), most hits filed as activators | 410,000 tested, 0.31% active | AID 624171; note: nearly all actives have a fitted effect of over 65% in size
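Cells of the AREc32 ARE-luciferase line are plated in OPTI-MEM containing 5% FBS and left overnight at 37 deg C. Compounds are pinned in, incubation continues 24 hr, and firefly luciferase signal is then measured.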
Nrf2 block: blocks Nrf2 signaling; A549 ARE-Fluc reporter, luciferase luminescence, 18-24 h; 360,000 tested, 2.1% active; Potency, µM (doses to about 46 µM), usual class: inhibitors; AID 504444; note: nearly all actives have a fitted effect of over 60% in size
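Reporter: ARE-Fluc in A549. Exposure: 18-24 h, 37 °C, 5% CO2, 5% FBS OPTI-MEM. Readouts: fluorescent cytotoxicity (CellTiter-Fluor), then luminescent Nrf2 signal after BugLite.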
IL2 activator: activators of IL-2; AID 652025; 360,000 tested, 0.065% active; IL-2 activation reporter assay, cell-based qHTS; stimulated with anti-CD3/CD4/CD28 beads; in transgenic mouse T cells; activation, % (series mostly up to about 46 µM); in the data active = activation above about 50%; inconclusive = mostly about 30% to 49%
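Unstimulated transgenic mouse T cells; 60-min compound exposure; bead-based TCR/CD4/CD28 stimulation; 18 h culture, 37 degrees C; dual fluorescence (EGFP, DsRed) plate cytometry.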
A549 tox: kills or reduces viability of A549 cells in Nrf2 counter-screen | Potency, µM (doses to about 46 µM), usual class: inhibitors | A549 ARE-Fluc cells, CellTiter-Fluor viability, 18-24 h | 390,000 tested, 0.16% active | AID 504648
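A549 ARE_Fluc cells in 5% FBS OPTI-MEM were exposed to compounds in concentration-response for 18-24 h at 37 deg C. Viability was read by CellTiter-Fluor fluorescence (Ex 405/Em 525) after 30 min, before the luciferase read.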
Large screens that a line does not name were inactive; ! = not confirmed by another sample. Compounds with a hit are over-represented: about 2.3% of the library has one in this group of screens. Unless noted, calls come from the whole dose curve; as a rule, active = well fitted curve in the direction sought with a large enough effect; inconclusive = small, poorly fitted or top-dose-only effect, or another doubt; inactive = no such curve, though single readings can be large; an effect the other way counts as inactive or inconclusive.

COC(=O)CSc1nnc(COc2cccc3ccccc23)o1	none
CCCNC(=O)c1cc(S(=O)(=O)N2CCc3ccccc32)cn1C	Nrf2 block 12µM
O=C(c1cccc(C(F)(F)F)c1)N1CCOC12CCN(c1ncc(C(F)(F)F)cc1Cl)CC2	Nrf2 block 25.9µM
CCc1nn(CC(=O)NCc2ccco2)c(=O)c2cc3c(OC)cccc3n12	none (no result: IL2 activator)
COc1cccc(C2c3c(ncn(-c4cccnc4)c3=N)Oc3ccc4ccccc4c32)c1 (configuration not stated)	none (no result: Nrf2 ARE act, IL2 activator)
CCOc1ccc(CN(C)c2ccc(S(=O)(=O)N3CCN(C)CC3)cc2[N+](=O)[O-])cc1OC	Nrf2 block 16µM
CCOc1ccc(C(=O)/C=C/c2ccc(OC)c(OC)c2)cc1	Nrf2 ARE act inconclusive, Nrf2 block inconclusive
C=CCC(Nc1ccccc1)C12C=CC(O1)C(C(=O)OC)=C2C(=O)OC (configuration not stated)	Nrf2 ARE act 11µM, Nrf2 block inconclusive
O=C(NCc1ccc(F)cc1)c1ccc(NC(=O)N2CC3CCCN3c3ccccc32)cc1 (configuration not stated)	none (no result: IL2 activator)
COc1cc(NC(=O)CSc2ncnc3c2cnn3Cc2ccccc2)cc(OC)c1	Nrf2 block inconclusive
CCCN1CNc2c(c(=O)[nH]c(=S)n2CCc2c(Cl)cccc2Cl)C1	none (no result: Nrf2 ARE act, IL2 activator)
COc1cc2c(cc1OC)n(CC(=O)c1ccc(C)cc1)c(=O)n1nc(CCn3nc(C)cc3C)nc21	none (no result: Nrf2 block, IL2 activator)
CC[C@]12c3[nH]c4ccccc4c3CCN1C(=O)C(CC(=O)NC/C=C(\C)CCC=C(C)C)C[C@@H]2C(=O)N1CCN(C(=O)c2ccco2)CC1 (some centres not stated)	Nrf2 block 23.1µM
Cc1ccc2c(c1)[C@H]1[C@H](CO2)[C@H](c2ccccc2)[C@]2(C)C(=O)N(C)CC(=O)N12	Nrf2 block 21µM
Cc1ccc(CNC(=O)CCS(=O)(=O)c2cc3c(cc2Cl)NC(=O)CO3)cc1	Nrf2 block 26µM!
COc1cccc(/C=C2\SC(=O)N(CC(=O)NC3C=CS(=O)(=O)C3)C2=O)c1 (configuration not stated)	Nrf2 ARE act 16µM
Cc1ccc2c(c1)[C@H]1[C@H](CO2)[C@H](c2ccccc2)[C@]2(C)C(=O)NCC(=O)N12	none
Clc1ccc(CON/C=N/c2ncnc3sccc23)cc1	Nrf2 block 21µM
CSC1=NC(C)(C)C=C(/C=C/c2ccc(Cl)cc2Cl)N1	Nrf2 ARE act 25µM
O=C(CSc1ccc2c(c1)OCCO2)Nc1ccc(Br)cc1	Nrf2 block 23µM
COc1ccc(OC)c(CNC(=O)c2cc3ccc4cccnc4c3[nH]2)c1	Nrf2 block inconclusive (no result: IL2 activator)
Cc1ccc(-c2nnc3c4ccccc4c(C)nn23)cc1NC(=O)c1ccccc1Cl	none (no result: IL2 activator)
C#CC(=O)N(c1cc(OC)ccc1OC)C(C(=O)NC1CCCC1)c1cccs1 (configuration not stated)	Nrf2 ARE act inconclusive, Nrf2 block 10µM, A549 tox inconclusive
COc1ccc(C2C=C(c3ccccc3)Nc3nc(NS(=O)(=O)c4ccc(C)cc4)nn32)cc1 (configuration not stated)	Nrf2 block 18.4µM (no result: IL2 activator)
CCOc1ccc(NC(=O)c2cnn3c2NC(c2ccccc2)=CC3c2cccc(OC)c2OC)cc1 (configuration not stated)	none (no result: IL2 activator)
COc1ccc(N2CCN(C(=O)c3ccc(COc4ccc([N+](=O)[O-])cc4)o3)CC2)cc1	Nrf2 block 23.1µM
CN(CC(=O)Nc1ccc(Cl)cc1)C(=O)c1cccc(S(=O)(=O)NCc2ccccc2)c1	none
